A number with no mark means an inactive call.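 The calls were made as follows: active = MAPPIT score above the 99th percentile of random reference set scores in the same batch; inactive = at or below it.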

The source of these data is the supplement of paper PMC10105736.

Holding throughout (assay): MAPPIT interaction score (arbitrary units); higher = stronger binary interaction signal, active = hit call of the paper
Assay [1] has as its target Prosbeta2. The following applies: MAPPIT configuration: N-N; pair source set: Lit-BM-16.
Assay [2] deals with Pgam5. Conditions: MAPPIT configuration: N-N; pair source set: DPIM.
Assay [3] concerns the target Pfdn5. Conditions: pair source set: Lit-BM-16.
The target of assay [4] is Pu. The following applies: MAPPIT configuration: N-C; pair source set: screen_4.
The target of assay [5] is Psi. The following applies: MAPPIT configuration: N-N; pair source set: Lit-BM-16.
Assay [6] deals with Pgd. Conditions: pair source set: RRS.
The target in assay [7] is Prosalpha2. Conditions: pair source set: Lit-BM-16.
Assay [8] deals with Prosalpha4. The following applies: MAPPIT configuration: N-N; pair source set: Lit-BM-16.
Assay [9] addresses Prosbeta7. Conditions: pair source set: Lit-BM-16.
For assay [10], the target named is Ptp61F. Conditions: MAPPIT configuration: N-N; pair source set: Lit-BS-16.
Assay [11] addresses PolZ2. Conditions: MAPPIT configuration: N-N; pair source set: Finley_Y2H.
The target in assay [12] is Rpt2. Conditions: MAPPIT configuration: N-N.
In assay [13] the target is Rpt4. The following applies: MAPPIT configuration: N-N; pair source set: Lit-BM-16.
Assay [14] concerns the target Pis. The following applies: MAPPIT configuration: N-N; pair source set: DPIM.
In assay [15] the target is Prp3. Conditions: MAPPIT configuration: N-N.
Assay [16] has as its target Prosbeta3. Conditions: MAPPIT configuration: N-C; pair source set: Lit-BM-16.
The target in assay [17] is Pten. Conditions: MAPPIT configuration: N-N; pair source set: DPIM.
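Also: HEK293T cells with Epo stimulation, STAT-responsive firefly luciferase reporter, fold induction versus unstimulated cells divided by the larger fold induction of two negative controls lacking either bait or prey.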

B1: Prosbeta4 (protein)
chain: MLNNYNSLAQPMWQNGPAPGEFYNFTGGQTPVQQLPRELTTMGPYGTKHSTASSTTGTSVLGIRYDSGVMLAADTLVSYGSMARYQNIERVFKVNKNILLGGSGDFADIQSIKRNIDQKMIEDQCCDDNIEMKPKSLASWMTRVLYNRRSRMNPLYIDVVVGGVDNEGTPYLANVDLRGRSYEDYVVATGFARHLAVPLVREKKPKDRDFTAVEASELIRTCMEVLYYRDTRNISQYTVGVCSVNGCGVEGPFQVNENWTFAETIKGY
Regarding B1, the MAPPIT interaction score in assay [1] is 2.07.

B2: Vps25 (protein)
chain: MAEFQWPWEYTFPPFFTLQPHEETRQQQLKVWTDLFLKYLRHTNRFTLSIGDQNSPLFHNEALKRRLSPELVLAILGELERSGHANPLDKRRQEWQVYWFTLEEYGNMVYDWVQETGQTNTICTLYEIASGENTSHLDFYGVDEAVLLSALRLLEEKGRCELIEMDGSHGVKFF
On to B2, for which the MAPPIT interaction score in assay [2] was 2.9 (active).

B3: Pfdn2 (protein)
chain: MSTESAKPALSQEAIVAQFQQLRNEQRNLVNSLNTLEMDLREHKTVIETLEAADPERKCFRQIGGVLCERTVKEVLPQLVENKDFIAKTIQMVTNDLSKKGSELNKFKEEHNIKIRGEHLVAEGAKGDDAEDKAENRNVLVFN
Regarding B3, the MAPPIT interaction score in assay [3] (MAPPIT configuration: N-C) is 2.36; in assay [3] (MAPPIT configuration: N-N), 5.93 (active).

B4: Pu (protein)
chain: MSFTRQLSEMSASELNDAIDDTNFPQAHILSRGRNNSVCSTSSTSGTSSLADRQQNQAEEATAIAGTPVEEVAPAPALVPLAGNQRPRLILKTNGSSPDSDGTQPKTPLTPRTSTTPGHEKCTFHHDLELDHKPPTREALLPDMARSYRLLLGGLGENPDRQGLIKTPERAAKAMLYFTKGYDQSLEDVLNGAVFDEDHDEMVVVKDIEMFSMCEHHLVPFYGKVSIGYLPCNKILGLSKLARIVEIFSRRLQVQERLTKQIAVAVTQAVQPAGVAVVVEGVHMCMVMRGVQKINSKTVTSTMLGVFRDDPKTREEFLNLVNSK
Regarding B4, the MAPPIT interaction score in [4] is 5.06 (active).

B5: snRNP-U1-70K (protein)
chain: MTQYLPPNLLALFAAREPIPFMPPVDKLPHEKKSRGYLGVAKFMADFEDPKDTPLPKTVETRQERLERRRREKAEQVAYKLEREIALWDPTEIKNATEDPFRTLFIARINYDTSESKLRREFEFYGPIKKIVLIHDQESGKPKGYAFIEYEHERDMHAAYKHADGKKIDSKRVLVDVERARTVKGWLPRRLGGGLGGTRRGGNDVNIKHSGREDNERERERYRLEREREDREGPGRGGGSNGLDARPGRGFGAERRRSRSRERRDRERDRGRGAVASNGRSRSRSRERRKRRAGSRERYDEFDRRDRRDRERERDRDREREKKKKRSKSRERESSRERRERKRERRDRERGTGSGGDVKERKPDFRDMDVIKIKEEPVDDGYPTFDYQNATIKREIDDEDEEKYRPPPAHHNMFSVPPPPILGRGNASTNPNPDNGQQSSGDPSWWRQ
As for B5, in assay [5], the MAPPIT interaction score is 0.25.

B6: up (protein)
chain: MSDDEEYTSSEEEEVVEETREETKPPQTPAEGEGDPEFIKRQDQKRSDLDDQLKEYITEWRKQRSKEEDELKKLKEKQAKRKVTRAEEEQKMAQRKKEEEERRVREAEEKKQREIEEKRMRLEEAEKKRQAMLQAMKDKDKKGPNFTIAKKDAGVLGLSSAAMERNKTKEQLEEEKKISLSFRIKPLAIEGFGEAKLREKAQELWELIVKLETEKYDLEERQKRQDYDLKELKERQKQQLRHKALKKGLDPEALTGKYPPKIQVASKYERRVDTRSYDDKKKLFEGGWDEISKDSNEKIWNEKKEQYTGRQKSKLPKWFGERPGKKAGEPETPEGEEDAKADEDIVEDDEEVEEEVVEEEDEEAEEDEEEEEEEEEEEEEEEEEEEEEEEEEEEEEE
Consider B6, for which the figures for the MAPPIT interaction score in [6] (MAPPIT configuration: N-C) and in [6] (MAPPIT configuration: N-N) were 1.18 and 0.149, respectively.

B7: Prosbeta3 (protein)
chain: MSILAYNGGCVVAMRGKDCVAIATDHRFGIQAQTISTDFKKVFHIGPRMFLGLTGLQTDILTVRDRLMFRKNLYETRENREMCPKPFSAMMSSFLYEHRFGPYFIEPVVAGLDPKTMEPFICNMDLIGCPNAPDDFVVAGTCAEQLYGMCETLWKPDLEPDQLFEVIAQSIVNAFDRDAMSGWGATVYIIEKDKITERTLKTRMD
For B7, the MAPPIT interaction score is 1.33 in [7] (MAPPIT configuration: N-N), -0.232 in [8], 0.398 in [9] (MAPPIT configuration: N-C) and 0.197 in assay [9] (MAPPIT configuration: N-N).

B8: Cyp9f2 (protein)
chain: MLWEFFALFAIAAALFYRWASANNDFFKDRGIAYEKPVLYFGNMAGMFLRKRAMFDIVCDLYTKGGSKKFFGIFEQRQPLLMVRDPDLIKQITIKDFDHFINHRNVFATSSDDDPHDMSNLFGSSLFSMRDARWKDMRSTLSPAFTGSKMRQMFQLMNQVAKEAVDCLKQDDSRVQENELDMKDYCTRFTNDVIASTAFGLQVNSFKDRENTFYQMGKKLTTFTFLQSMKFMLFFALKGLNKILKVELFDRKSTQYFVRLVLDAMKYRQEHNIVRPDMINMLMEARGIIQTEKTKASAVREWSDRDIVAQCFVFFFAGFETSAVLMCFTAHELMENQDVQQRLYEEVQQVDQDLEGKELTYEAIMGMKYLDQVVNEVLRKWPAAIAVDRECNKDITFDVDGQKVEVKKGDVIWLPTCGFHRDPKYFENPMKFDPERFSDENKESIQPFTYFPFGLGQRNCIGSRFALLEAKAVIYYLLKDYRFAPAKKSCIPLELITSGFQLSPKGGFWIKLVQRN
In the case of B8, the MAPPIT interaction score in [10] is -0.452.

B9: rtp (protein)
chain: MAMDDYDDDMSSVGVTTARIENQHQQHPHQQGQHGHHQQGQGQSQYSAGAVKVGGWRYEDASRYIGEWNQRGQKHGIGHLQFADGTRYDGQFQEGLSQGVGCLWFADGAKYEGEFHQGWFHGNGIFWRADGMKYEGEFRGGKIWGLGLLTFQDFTHGFPRNEGFFQDCRFMRRRRCPEVVQRAQKCALMARSQCEHPY
On to B9, for which the MAPPIT interaction score in assay [11] was 0.217.

B10: Rpt6 (protein)
chain: MTVTNRMEIESAYHKGEGFRSYYIQKIEELQLVVAEKHQNLRRLQAQRNELNAKVRMLREELQLLQEQGSYVGEVVKPMDKKKVLVKVHPEGKFVVDLDKNIDINDVTPNCRVALRNESYTLHKILPNKVDPLVSLMMVEKVPDSTYEMVGGLDKQIKEIKEVIELPVKHPELFDALGIAQPKGVLLYGPPGTGKTLLARAVAHHTECTFIRVSGSELVQKFIGEGSRMVRELFVMAREHAPSIIFMDEIDSIGSSRIESGSGGDSEVQRTMLELLNQLDGFEATKNIKVIMATNRIDILDPALLRPGRIDRKIEFPPPNEEARLDILKIHSRKMNLTRGINLRKIAELMPGASGAEVKGVCTEAGMYALRERRVHVTQEDFEMAVAKVMQKDSEKNMSIKKLWK
Take B10: the MAPPIT interaction score in [7] (MAPPIT configuration: N-C) is 1.08; in assay [7] (MAPPIT configuration: N-N) it was 1.52; in assay [12] (pair source set: Finley_Y2H) it was 2.59; in [12] (pair source set: Lit-BM-16) it was 2.59; in assay [13] it was -0.794.

B11: CG7601 (protein)
chain: MKVQDMDKCAPSSDWNVLYWVLGTVLMPVALPLAIINIWQRFQAQKFRNQLPGKVVLITGASSGLGESLAHVFYRAGCRVILAARRTQELERVKKDLLALDVDPAYPPTVLPLDLAELNSIPEFVTRVLAVYNQVDILINNGGISVRADVASTAVDVDLKVMVVNYFGSVALTKALLPSMVKRGSGHICFISSVQGKFAIPQRAAYSASKHAMQAFADSLRAEVANKNINVSCVSPGYIRTQLSLNALTGSGSSYGKVDETTAKGMSPDKLAERILQCILRKEPDIIVSDVQAKIAYYLRHLCPSLYFWIMAKRAVKLENAEKKST
In the case of B11, in assay [14], the MAPPIT interaction score was 0.037.

B12: Mettl14 (protein)
chain: MSDVLKSSQERSRKRRLLLAQTLGLSSVDDLKKALGNAEDINSSRQLNSGGQREEEDGGASSSKKTPNEIIYRDSSTFLKGTQSSNPHNDYCQHFVDTGQRPQNFIRDVGLADRFEEYPKLRELIKLKDKLIQDTASAPMYLKADLKSLDVKTLGAKFDVILIEPPLEEYARAAPSVATVGGAPRVFWNWDDILNLDVGEIAAHRSFVFLWCGSSEGLDMGRNCLKKWGFRRCEDICWIRTNINKPGHSKQLEPKAVFQRTKEHCLMGIKGTVRRSTDGDFIHANVDIDLIISEEEEFGSFEKPIEIFHIIEHFCLGRRRLHLFGRDSSIRPGWLTVGPELTNSNFNSELYQTYFAEAPATGCTSRIELLRPKSPPPNSKVLRGRGRGFPRGRGRPR
With B12, the MAPPIT interaction score in assay [15] (pair source set: Curagen_high_conf) is 1.8.

B13: Prosalpha4 (protein)
chain: MSSRYDRAVTIFSPDGHLLQVEYAQEAVRKGSTAVGVRGANCVVLGVEKKSVAQLQEDRKVRKICMLDNHVVMAFAGLTADARIMINRAQVECQSHRLNVEDPVTLEYITRFIAQLKQKYTQSNGRRPFGISCLIGGFDADGSAHLFQTEPSGIFYEYKANATGRSAKVVREFFEKSYREEEVANEHGAVKLAIRALLEVAQSGQNNLEVAIMENGKPLKMLDTDVITDYVKIIEKEKEEELEKKKQKK
In the case of B13, in [16], the MAPPIT interaction score is 1.51.

B14: CG4709 (protein)
chain: MEEYEAQLLVVEQALENAADDAQRQDLLALKNNLQELLALTRESGDEAPIDELPQQGDNLDDELQRLKSELNDLEAAGSSQTALDEERQLADLRTKYTAMVGEKCSAPHEHSWGTCYHNALICGVDDEVVMNSEGVLDARLRVLFTNPTHREMLPCSYYLEGECRFDEAKCRFSHGALVTGSSIRKYNPPDFHKLSRSRPVFALLPDRLWHRGRVLCVNFVEQICRVRLDGQDHKERERDFKFEELYPLTTDQDEDDELSSEESNSSMNDNSSDEAESDMDDLEEARRARMVELSLFTFKPTERLGAWEEFTRGIGSKLMEKMGYIHGTGLGSDGRGIVTPVSAQILPQGRSLDACMELREAANGDKDYFSVERKLKRAQRRQRKADEKAYVRESQRVDVFTFLNDSVLGPGESTQQGEQVTKKAKTNELQQHSTKTLNVETVRIADEIRRKQRDMAKVKQSLDRNSGDAQLQKRLQVQMQSHKQELATLQAQERSLSKEQQTRKSKNKMFEF
With B14, in assay [15] (pair source set: Lit-BM-16), the MAPPIT interaction score is 2.3.

B15: mTerf3 (protein)
chain: MFCSALRNILRNSQNAAKNATITSQIRNLRGQQSVHHEVEVLTSPGITTKQNDKKTEPAECEGSKEVALDFRNREAHVPSFNLAAYVNNSSTLQQFLSLGVDLHSIERRKGLGDFVLKLDFEKNVKPYITFLVDQGVSPDDFGRMFTKNPLLFKEDLDDLQTRVNYLKSKRFSDEARQRILTQNPYWLMFSTRRVDRRLGYFQKEFKLSGHDLRLLATREPNAITYNMEHLRKSVFTLKEEMGFNAKELSDLVVRKPRLLMIPPDDLVERFSYIHQDMGLPHAQIVQCPELLASREFRLRERHEFLKLLGRAQYDPQKDLYISPKTIVEGNNFYFVRNVAKSDLETFDLFLKTR
Turning to B15, the MAPPIT interaction score in [17] is -0.325.
